Measured values published in the supplement of paper PMC10849652.
About 8,800 targets were measured; listed, in parts, are those with a hit and a random draw of the rest. About 0.5% of all pairs of compound and target were hits. Values without a mark were called inactive.

How the values were obtained:
Assay in all cases: log2 fold change, soluble protein after heating vs DMSO (PISA); higher = thermal stabilisation; K562 lysate, 10 uM; active = over 0.2 and 3.5 SD of the protein, either way, in both replicates (recomputed)
[1] = compound: C#Cc1cccc(Nc2ncnc3cc(OCCOC)c(OCCOC)cc23)c1 [erlotinib]
Summary of the method: (§1)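 Thermal stability, expressed as log-two fold change relative to solvent controls, is given from duplicates. Crude K562 extract in PBS pH 7.4 with 1 mM MgCl2, at 1 mg/mL protein, was treated with 10 μM compound for 30 min and heated in aliquots for 3 min across 48°C-58°C. After pooling, adjustment to 0.5% NP-40 at 4°C and centrifugation at 21,000xg for 90 min, supernatant protein was measured by TMTpro 16plex LC-MS/MS with channel sums equalised.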

[2] = compound: C/C(=N\NC(=O)C1=CC(=CC=C1)S(=O)(=O)N2CCOCC2)/C3=C(C=CC(=C3)Cl)O
Summary of the method: as §1

[3] = compound: C1=CC(=CC=C1C2=NC3=C(N2)C=C(C=C3)C(=O)N)OC4=CC=C(C=C4)Cl
Summary of the method: as §1

[4] = compound: C1=CC2=C(C=CC(=C2)/C=C\3/C(=O)NC(=NCC4=CC=CS4)S3)N=C1
Summary of the method: as §1

[5] = compound: C1=CC2=NC=CN=C2C=C1/C=C/3\C(=O)NC(=O)S3
Summary of the method: as §1

[6] = compound: C1=CC=C(C=C1)C2=NC(=C(N2)C3=CC=NC=C3)C4=CC(=C(C=C4)Cl)O
Summary of the method: as §1

[7] = compound: C1=CC=C2C(=C1)C3=NNC4=CC=CC(=C43)C2=O
Summary of the method: as §1

[8] = compound: C1CCN(C1)C(=O)NC2=CC=CC(=C2)NC3=NC=C(C(=N3)NCCC4=CN=CN4)Br
Summary of the method: as §1

[9] = compound: C1CN(CCC1(CC2=CC=C(C=C2)Cl)N)C3=NC=NC4=C3C=CN4
Summary of the method: as §1

[10] = compound: C1COCCN1CCN2C3=CC=CC=C3N=C2NC(=O)C4=CC(=CC=C4)[N+](=O)[O-] [IRAK-1-4 Inhibitor I]
Summary of the method: as §1

Sequence of UniProt Q93100 (Q93100 whole entry, looked up): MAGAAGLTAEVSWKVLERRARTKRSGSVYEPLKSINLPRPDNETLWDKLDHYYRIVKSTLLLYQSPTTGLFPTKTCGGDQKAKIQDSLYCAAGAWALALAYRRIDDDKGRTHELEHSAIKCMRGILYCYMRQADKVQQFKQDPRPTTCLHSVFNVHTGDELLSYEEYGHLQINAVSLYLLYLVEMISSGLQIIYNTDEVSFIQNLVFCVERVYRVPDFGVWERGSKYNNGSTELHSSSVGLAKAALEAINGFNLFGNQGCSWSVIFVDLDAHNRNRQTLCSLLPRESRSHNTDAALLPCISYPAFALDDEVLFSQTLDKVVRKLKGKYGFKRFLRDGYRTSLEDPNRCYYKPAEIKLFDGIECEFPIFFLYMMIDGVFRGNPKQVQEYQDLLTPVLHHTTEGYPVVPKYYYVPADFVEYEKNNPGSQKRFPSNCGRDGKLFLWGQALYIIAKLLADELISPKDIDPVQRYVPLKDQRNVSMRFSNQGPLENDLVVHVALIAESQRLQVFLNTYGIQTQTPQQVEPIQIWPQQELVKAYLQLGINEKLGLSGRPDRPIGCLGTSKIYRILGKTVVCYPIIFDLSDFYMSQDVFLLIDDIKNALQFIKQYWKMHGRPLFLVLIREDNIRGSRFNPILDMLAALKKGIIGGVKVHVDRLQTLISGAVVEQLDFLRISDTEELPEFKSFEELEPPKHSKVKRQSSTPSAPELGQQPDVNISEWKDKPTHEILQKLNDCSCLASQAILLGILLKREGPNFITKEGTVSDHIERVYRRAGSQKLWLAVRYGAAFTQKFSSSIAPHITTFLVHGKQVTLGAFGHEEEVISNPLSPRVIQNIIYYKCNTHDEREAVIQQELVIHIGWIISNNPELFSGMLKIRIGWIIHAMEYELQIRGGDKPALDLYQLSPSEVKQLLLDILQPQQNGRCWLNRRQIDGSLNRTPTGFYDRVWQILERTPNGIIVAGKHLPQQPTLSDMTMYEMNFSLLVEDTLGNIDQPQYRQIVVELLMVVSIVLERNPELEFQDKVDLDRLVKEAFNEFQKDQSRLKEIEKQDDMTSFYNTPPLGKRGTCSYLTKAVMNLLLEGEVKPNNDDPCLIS
Sequence of UniProt Q9H939 (Q9H939 whole entry, looked up): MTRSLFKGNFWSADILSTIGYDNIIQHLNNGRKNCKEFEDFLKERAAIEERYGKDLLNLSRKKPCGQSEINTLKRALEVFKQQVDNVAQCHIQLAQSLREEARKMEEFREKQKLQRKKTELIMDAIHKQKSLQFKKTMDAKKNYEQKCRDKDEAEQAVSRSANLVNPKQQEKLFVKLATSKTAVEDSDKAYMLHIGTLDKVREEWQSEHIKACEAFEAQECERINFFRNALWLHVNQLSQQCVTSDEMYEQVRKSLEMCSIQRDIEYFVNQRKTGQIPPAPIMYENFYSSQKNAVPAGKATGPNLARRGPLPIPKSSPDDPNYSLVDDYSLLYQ
Sequence of UniProt Q9Y2I7 (Q9Y2I7 whole entry, looked up): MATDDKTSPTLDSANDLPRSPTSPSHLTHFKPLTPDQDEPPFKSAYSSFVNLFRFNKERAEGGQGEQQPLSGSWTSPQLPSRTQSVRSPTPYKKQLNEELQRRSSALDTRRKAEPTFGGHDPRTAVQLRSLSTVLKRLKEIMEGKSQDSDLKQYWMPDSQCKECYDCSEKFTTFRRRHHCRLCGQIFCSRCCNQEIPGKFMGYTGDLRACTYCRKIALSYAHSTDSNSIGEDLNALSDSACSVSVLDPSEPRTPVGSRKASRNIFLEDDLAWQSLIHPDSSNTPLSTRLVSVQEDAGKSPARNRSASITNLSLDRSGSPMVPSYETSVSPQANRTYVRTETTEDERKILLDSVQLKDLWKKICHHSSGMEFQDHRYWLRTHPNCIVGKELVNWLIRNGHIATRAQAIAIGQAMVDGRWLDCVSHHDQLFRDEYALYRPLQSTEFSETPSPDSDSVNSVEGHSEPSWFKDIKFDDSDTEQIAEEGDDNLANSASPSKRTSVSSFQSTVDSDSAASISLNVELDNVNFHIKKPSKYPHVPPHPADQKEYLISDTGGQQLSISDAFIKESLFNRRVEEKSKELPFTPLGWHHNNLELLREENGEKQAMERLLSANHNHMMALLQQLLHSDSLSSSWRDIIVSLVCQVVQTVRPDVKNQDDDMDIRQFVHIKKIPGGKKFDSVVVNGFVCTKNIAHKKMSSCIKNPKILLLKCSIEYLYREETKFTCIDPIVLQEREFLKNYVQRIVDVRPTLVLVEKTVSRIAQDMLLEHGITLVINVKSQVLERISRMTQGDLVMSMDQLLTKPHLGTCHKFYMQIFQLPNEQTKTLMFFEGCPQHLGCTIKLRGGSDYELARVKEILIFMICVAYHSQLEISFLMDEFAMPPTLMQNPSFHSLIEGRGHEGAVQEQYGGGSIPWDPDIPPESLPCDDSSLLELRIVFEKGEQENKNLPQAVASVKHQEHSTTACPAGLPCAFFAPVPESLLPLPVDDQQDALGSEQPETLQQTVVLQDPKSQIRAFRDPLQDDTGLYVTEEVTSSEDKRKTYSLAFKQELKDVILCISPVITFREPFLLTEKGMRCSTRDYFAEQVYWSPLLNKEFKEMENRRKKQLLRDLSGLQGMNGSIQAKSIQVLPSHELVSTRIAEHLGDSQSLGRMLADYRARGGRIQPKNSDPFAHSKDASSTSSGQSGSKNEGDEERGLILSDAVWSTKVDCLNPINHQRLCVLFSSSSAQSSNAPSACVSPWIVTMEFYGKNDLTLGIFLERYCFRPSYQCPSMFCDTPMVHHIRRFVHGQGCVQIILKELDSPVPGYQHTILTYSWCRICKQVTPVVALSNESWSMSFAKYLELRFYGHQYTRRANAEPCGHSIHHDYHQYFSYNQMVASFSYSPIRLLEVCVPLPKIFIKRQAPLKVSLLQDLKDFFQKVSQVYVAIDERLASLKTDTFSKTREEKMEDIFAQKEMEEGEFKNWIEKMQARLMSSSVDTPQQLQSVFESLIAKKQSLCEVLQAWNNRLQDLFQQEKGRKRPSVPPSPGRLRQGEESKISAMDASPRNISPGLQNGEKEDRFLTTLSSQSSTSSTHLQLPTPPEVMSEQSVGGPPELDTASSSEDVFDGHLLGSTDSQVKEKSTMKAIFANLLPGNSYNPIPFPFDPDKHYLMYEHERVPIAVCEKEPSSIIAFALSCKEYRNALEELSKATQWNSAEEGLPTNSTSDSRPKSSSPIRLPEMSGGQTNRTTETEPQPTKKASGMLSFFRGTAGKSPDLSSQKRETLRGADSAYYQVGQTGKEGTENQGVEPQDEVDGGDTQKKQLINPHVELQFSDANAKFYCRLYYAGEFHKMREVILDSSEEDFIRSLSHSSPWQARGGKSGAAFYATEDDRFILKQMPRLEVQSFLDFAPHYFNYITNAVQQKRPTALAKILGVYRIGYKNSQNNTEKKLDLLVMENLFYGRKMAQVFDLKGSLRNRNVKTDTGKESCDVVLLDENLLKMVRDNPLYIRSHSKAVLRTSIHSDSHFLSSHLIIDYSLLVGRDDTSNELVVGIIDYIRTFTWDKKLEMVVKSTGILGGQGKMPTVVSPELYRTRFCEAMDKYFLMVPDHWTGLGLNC
Sequence of UniProt Q9NR22 (Q9NR22 whole entry, looked up): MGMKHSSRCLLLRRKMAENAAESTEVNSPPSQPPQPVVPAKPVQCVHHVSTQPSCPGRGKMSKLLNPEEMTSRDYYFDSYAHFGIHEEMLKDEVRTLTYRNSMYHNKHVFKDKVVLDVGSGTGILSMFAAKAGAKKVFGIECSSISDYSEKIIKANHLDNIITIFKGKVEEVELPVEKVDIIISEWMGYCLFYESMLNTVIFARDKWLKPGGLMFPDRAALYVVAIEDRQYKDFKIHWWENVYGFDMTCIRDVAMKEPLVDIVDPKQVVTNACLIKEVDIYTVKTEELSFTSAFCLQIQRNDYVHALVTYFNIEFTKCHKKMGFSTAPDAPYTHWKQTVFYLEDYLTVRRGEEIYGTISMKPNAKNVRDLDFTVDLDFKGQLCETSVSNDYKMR
Sequence of UniProt P14314 (P14314 whole entry, looked up): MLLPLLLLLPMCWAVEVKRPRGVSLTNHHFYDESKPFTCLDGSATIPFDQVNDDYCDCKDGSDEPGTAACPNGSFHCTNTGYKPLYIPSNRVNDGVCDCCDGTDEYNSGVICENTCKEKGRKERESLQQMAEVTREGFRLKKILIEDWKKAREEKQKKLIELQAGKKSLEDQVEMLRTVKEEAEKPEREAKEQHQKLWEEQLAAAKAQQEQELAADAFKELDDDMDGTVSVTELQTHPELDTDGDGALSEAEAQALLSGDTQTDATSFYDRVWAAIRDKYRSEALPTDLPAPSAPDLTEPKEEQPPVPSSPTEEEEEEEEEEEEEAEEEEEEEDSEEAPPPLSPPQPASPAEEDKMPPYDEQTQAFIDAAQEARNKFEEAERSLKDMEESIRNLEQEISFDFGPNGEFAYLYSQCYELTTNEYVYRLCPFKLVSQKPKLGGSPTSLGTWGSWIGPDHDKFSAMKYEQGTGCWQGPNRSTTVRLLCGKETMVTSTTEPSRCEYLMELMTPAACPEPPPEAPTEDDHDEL
Sequence of UniProt Q9UBV8 (Q9UBV8 whole entry, looked up): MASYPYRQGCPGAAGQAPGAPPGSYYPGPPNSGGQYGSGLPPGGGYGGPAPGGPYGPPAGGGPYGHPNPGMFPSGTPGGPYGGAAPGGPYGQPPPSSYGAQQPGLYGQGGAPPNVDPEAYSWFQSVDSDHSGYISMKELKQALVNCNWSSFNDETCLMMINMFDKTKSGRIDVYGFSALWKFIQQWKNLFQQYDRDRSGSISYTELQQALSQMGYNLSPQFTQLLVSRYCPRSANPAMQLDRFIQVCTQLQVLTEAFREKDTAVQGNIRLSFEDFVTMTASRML
Sequence of UniProt Q9UHV9 (Q9UHV9 whole entry, looked up): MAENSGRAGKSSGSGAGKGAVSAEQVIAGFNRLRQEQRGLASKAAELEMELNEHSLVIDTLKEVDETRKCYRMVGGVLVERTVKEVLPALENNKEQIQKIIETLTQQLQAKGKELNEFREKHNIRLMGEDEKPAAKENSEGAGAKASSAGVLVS
Sequence of UniProt P06454 (P06454 whole entry, looked up): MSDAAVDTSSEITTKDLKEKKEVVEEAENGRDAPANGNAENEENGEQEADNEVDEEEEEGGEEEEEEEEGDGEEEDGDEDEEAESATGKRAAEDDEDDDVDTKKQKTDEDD

Target	log2 fold change [1]	log2 fold change [2]	log2 fold change [3]	log2 fold change [4]	log2 fold change [5]	log2 fold change [6]	log2 fold change [7]	log2 fold change [8]	log2 fold change [9]	log2 fold change [10]
POLR2F (UniProt P61218)	-0.05	-0.272	0.069	-0.091	0.033	0.076	0.01	0.101	0.019	-0.052
PRMT8 (UniProt Q9NR22)	0.01	-0.003	0.009	-0.046	-0.015	0.024	-0.031	-0.012	0.013	0.024
PSTPIP2 (UniProt Q9H939)	0.002	0.05	-0.028	0.055	-0.031	-0.003	-0.122	0.01	0.005	0.009
PEF1 (UniProt Q9UBV8)	-0.01	0.012	-0.014	-0.001	-0.039	-0.012	-0.021	-0.016	0.056	0.025
PICALM (UniProt H0YEH1)	-0.004	-0.111	0.053	0.066	-0.021	-0.015	0.106	-0.219	-0.333	0.053
PITRM1 isoform 2 (UniProt Q5JRX3)	-0.035	0.011	0.077	0.04	-0.037	-0.025	0.009	0.016	0.024	-0.015
PHOSPHO2 (UniProt Q8TCD6)	-0.018	-0.225	0.046	-0.032	-0.027	-0.002	0.072	0.224	-0.16	-0.014
PRIM1 (UniProt P49642)	-0.004	0.061	-0.011	-0.01	-0.03	0.02	0	-0.006	0.002	0.003
PPP3CA isoform 2 (UniProt Q08209)	-0.005	-0.037	0.045	-0.036	-0.014	0.014	-0.006	0.082	-0.026	-0.01
PRPF6 (UniProt O94906)	0.018	0.038	-0.003	-0.035	0.001	0.037	-0.018	-0.056	-0.032	-0.046
PLK1 (UniProt P53350)	0.006	-0.032	-0.013	0.077	-0.092	0	-0.147	-0.069	0.143	-0.141
PFDN2 (UniProt Q9UHV9)	-0.055	-0.003	-0.038	0.006	0	-0.027	0.071	0.043	-0.026	-0.015
PUM1 isoform 3 (UniProt Q14671)	-0.025	0.051	0.06	-0.028	0.02	-0.052	-0.033	0.01	0.013	0.011
PPP1R8 (UniProt Q12972)	0.002	-0.032	0.029	0.002	-0.012	0.008	0.007	-0.009	0.02	0.008
PRAME (UniProt P78395)	0.02	-0.056	-0.001	-0.027	-0.037	0.013	-0.043	-0.004	0.007	-0.008
PRKCSH isoform 2 (UniProt P14314)	0.038	-0.107	0.084	0.024	0.001	-0.054	-0.011	-0.009	0.015	0.001
PPM1H (UniProt Q9ULR3)	-0.048	-0.045	0.25 (active)	0.021	-0.049	0.009	0.011	-0.039	0.101	0.037
PI4KB (UniProt Q9UBF8)	0.017	-0.108	-0.011	0.038	0.173	0.011	0.193	0.01	-0.065	-0.003
PRKCA (UniProt P17252)	0.031	-0.086	-0.019	0.108	0	0.044	-0.088	-0.037	0.044	0.005
PIM1 isoform 2 (UniProt P11309)	0.118	-0.106	-0.164	0.028	0.238	0.123	-0.034	-0.077	0.02	-0.076
PHKB isoform 3 (UniProt Q93100)	-0.053	-0.049	0	0.044	0.082	0.036	0.142	0.038	0.01	0.006
POLR2M (UniProt P0CAP2)	0.075	-0.053	0.014	0.034	-0.013	0.027	-0.045	-0.182	-0.002	0.026
PLEKHF1 (UniProt Q96S99)	0.027	0.032	-0.067	0.006	0.05	0.017	-0.019	-0.032	0.029	-0.024
PUF60 (UniProt Q9UHX1)	0.001	0.003	-0.01	0.011	-0.018	-0.018	0.01	0.003	0.003	-0.023
PTMA (UniProt P06454)	-0.002	0.062	0.067	-0.013	-0.002	0.01	-0.017	-0.009	-0.017	-0.037
PCBP2 isoform 3 (UniProt Q15366)	-0.017	0.005	-0.027	0.018	0.034	0.012	0.042	0.038	-0.022	-0.026
PGPEP1 (UniProt Q9NXJ5)	-0.003	0.102	-0.053	-0.046	0.013	0.014	-0.018	-0.059	0.001	-0.003
PIKFYVE (UniProt Q9Y2I7)	-0.026	-0.008	-0.01	0.005	-0.011	0.03	-0.034	-0.039	0.035	-0.004
PWP2 (UniProt Q15269)	0.051	-0.076	-0.036	0.02	0.015	-0.012	-0.013	0.018	0.04	-0.027
